Data on 58 compounds can be found in PubChem BioAssay AID588664 (The Scripps Research Institute Molecular Screening Center, 2011).

In all, about 360,000 compounds went through this assay and about 1,400 (0.39%) were called active. Shown is part of a subset that was picked to be rich in actives. Unmarked numbers belong to inactive results. Cut-off read from the data, not from the text of the source: active = inhibition above about 5% (passing the limit was not always enough); inactive = the rest.

Tyrosine-protein kinase ABL1 (Homo sapiens) + Ras and Rab interactor 1 (Homo sapiens), sequence (P00519 whole entry, looked up): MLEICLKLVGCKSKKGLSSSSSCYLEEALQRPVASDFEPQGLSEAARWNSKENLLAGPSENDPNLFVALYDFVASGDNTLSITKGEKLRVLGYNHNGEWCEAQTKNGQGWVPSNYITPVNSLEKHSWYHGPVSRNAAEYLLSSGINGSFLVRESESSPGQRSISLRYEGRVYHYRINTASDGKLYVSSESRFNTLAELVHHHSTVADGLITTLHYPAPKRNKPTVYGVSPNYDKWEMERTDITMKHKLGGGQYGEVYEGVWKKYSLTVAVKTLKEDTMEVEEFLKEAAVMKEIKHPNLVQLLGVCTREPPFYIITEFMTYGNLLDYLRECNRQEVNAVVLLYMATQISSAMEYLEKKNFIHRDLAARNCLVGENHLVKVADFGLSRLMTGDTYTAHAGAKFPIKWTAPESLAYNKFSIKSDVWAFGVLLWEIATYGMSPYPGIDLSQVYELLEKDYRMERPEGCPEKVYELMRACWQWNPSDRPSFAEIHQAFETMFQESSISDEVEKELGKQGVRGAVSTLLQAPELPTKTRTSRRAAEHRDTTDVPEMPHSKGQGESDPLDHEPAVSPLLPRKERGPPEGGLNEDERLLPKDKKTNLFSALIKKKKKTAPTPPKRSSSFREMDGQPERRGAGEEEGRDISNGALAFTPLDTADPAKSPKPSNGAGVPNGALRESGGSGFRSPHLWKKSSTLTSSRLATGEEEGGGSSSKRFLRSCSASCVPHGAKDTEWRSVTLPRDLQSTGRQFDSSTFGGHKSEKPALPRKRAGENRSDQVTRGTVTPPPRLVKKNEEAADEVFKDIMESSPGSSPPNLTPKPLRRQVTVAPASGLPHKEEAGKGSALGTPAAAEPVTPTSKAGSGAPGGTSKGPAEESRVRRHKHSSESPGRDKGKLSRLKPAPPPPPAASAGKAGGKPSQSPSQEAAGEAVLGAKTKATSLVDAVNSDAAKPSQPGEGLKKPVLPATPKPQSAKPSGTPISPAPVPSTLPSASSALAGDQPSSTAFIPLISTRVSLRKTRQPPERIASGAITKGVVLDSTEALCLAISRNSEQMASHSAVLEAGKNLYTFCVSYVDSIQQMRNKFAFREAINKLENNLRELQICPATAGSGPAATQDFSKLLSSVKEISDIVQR
Tyrosine-protein kinase ABL1 (Homo sapiens) + Ras and Rab interactor 1 (Homo sapiens), sequence (Q13671 whole entry, looked up): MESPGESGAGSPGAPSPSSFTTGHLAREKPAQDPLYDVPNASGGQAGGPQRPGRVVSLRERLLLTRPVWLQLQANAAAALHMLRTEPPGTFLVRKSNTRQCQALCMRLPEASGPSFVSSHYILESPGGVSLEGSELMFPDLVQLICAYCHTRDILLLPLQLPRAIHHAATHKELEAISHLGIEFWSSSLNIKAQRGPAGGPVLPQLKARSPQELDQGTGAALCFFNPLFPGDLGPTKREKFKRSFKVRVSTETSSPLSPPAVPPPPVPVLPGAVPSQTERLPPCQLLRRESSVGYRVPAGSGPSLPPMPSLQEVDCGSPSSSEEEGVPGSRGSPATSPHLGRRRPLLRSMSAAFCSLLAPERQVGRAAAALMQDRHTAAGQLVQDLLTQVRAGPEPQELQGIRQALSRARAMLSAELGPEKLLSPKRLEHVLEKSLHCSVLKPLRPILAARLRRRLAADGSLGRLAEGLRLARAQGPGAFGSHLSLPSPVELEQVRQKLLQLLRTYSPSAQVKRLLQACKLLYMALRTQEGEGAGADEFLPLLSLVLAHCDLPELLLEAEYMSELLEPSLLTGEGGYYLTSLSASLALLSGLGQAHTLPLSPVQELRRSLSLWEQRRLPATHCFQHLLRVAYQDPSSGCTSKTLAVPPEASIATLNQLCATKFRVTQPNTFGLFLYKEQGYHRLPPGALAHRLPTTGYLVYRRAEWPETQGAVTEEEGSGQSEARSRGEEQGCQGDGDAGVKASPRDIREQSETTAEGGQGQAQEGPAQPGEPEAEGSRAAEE

This test has as its target Tyrosine-protein kinase ABL1 (Homo sapiens) + Ras and Rab interactor 1 (Homo sapiens) (UniProt P00519+Q13671). Description: disruptors of human Abl and Rin1 association – biochemical, TR-FRET, primary screen (AID 588664). To be noted: TR-FRET Rin1/Abl binding, at 7.35 µM, active compounds read high.
As to `CN(C(=O)c1ccc(NC(=O)Cc2cccc(NC(=O)C3CCN(C(=O)c4ccccc4)CC3)c2)cc1)C1CC1`, the inhibition is 16.1% (active).
The result for `Cc1cnc(C)c(N2CCN(C(=O)C3CCC(=O)N(CCc4cccc(F)c4)C3)CC2)n1` (stereo not drawn) reads -0.04%.
The result for `CCOC(=O)N1CCN(C(=O)C2CCN(Cc3ccc(OC)cc3OC)CC2)CC1` reads 0.29%; that for `Cc1ccc(S(=O)(=O)NCCC(=O)NNC(=O)C2COc3ccccc3O2)cc1` (stereo not drawn), -0.47%.
The figure for `C/C=C/C(=O)Nc1nnc(C(C)C)s1` is -0.75%; for `CSc1ncnc2c1ncn2CCCNCc1ccco1` it is -1.36%; for `CCOC1CCCCC1NS(=O)(=O)c1ccc(Cl)cc1` (stereo not drawn) it is -1.9%.
With `Oc1ccc2ccc3cccc[n+]3c2c1`, the inhibition was -21.5%.
The figure for `NC(=O)c1ccc(CN2CCC(Cc3ccccc3)CC2)cc1` is 1.83%.
The result for `C[C@@H]1CN([C@@H](C)CO)S(=O)(=O)c2ccc(-c3ccc(C(=O)N(C)C)cc3)cc2O[C@@H]1CN(C)Cc1ccccc1C(=O)O` reads -1.93%; that for `Cc1cc(-c2ccc(C)c(S(=O)(=O)NC(C)Cc3ccco3)c2)on1` (stereo not drawn), 4.85%.
The result for `COCCNC(=O)CSc1nc(N)c(NC(=O)c2ccco2)c(=O)[nH]1` reads -1.82%; that for `COc1ccc([N+](=O)[O-])cc1NC(=O)COC(=O)/C=C/c1ccco1`, -3.75%.
Take `Cn1cc(CN2CCCC(CO)C2)c(-c2ccc(Oc3ccccc3)cc2)n1` (stereo not drawn): the inhibition is 1.99%.
The figure for `O=C(COc1ccc(S(=O)(=O)NCCc2ccccc2)cc1)N1CCCC1` is 7.8% (active); for `CN(C)S(=O)(=O)c1ccc(N2CCCC2)c(C(=O)Nc2cccc(F)c2)c1` it is 7.03%; for `CCc1ccccc1NC(=S)N(CCN1CCCCCC1)Cc1ccco1` it is -2.14%.
The result for `Cc1ccc(C)c(NS(=O)(=O)c2ccc(OCC(=O)NCc3cccnc3)cc2)c1` reads 2.47%; that for `O=c1c2ccccc2ccc2ccc(P(=O)(O)O)cc12`, 0.55%.
The result for `Cc1cc(C)c(C(N)=O)c(Cl)n1` reads -1.52%.
As for `CCN(CC)S(=O)(=O)c1ccc(N(C)Cc2ccc(C(F)(F)F)cc2)nc1`, the inhibition is 0.97%.
The result for `CN(C(=O)c1cccc(NC(=O)Cc2cccc(NC(=O)C3CCCN(C(=O)C4CC4)C3)c2)c1)C1CCC1` (stereo not drawn) reads 1.65%; that for `C=CCn1c2ccccc2c2nnc(SCc3[nH]c(=O)[nH]c3C(=O)CCCCC(=O)OCC)nc21`, 59.4% (active).
The result for `CCCn1c(N)c(C(=O)CSc2nnc(Cc3cccs3)n2C2CC2)c(=O)[nH]c1=O` reads 2.22%; that for `O=Nc1c(O)cc(O)c2ccccc12`, 12.5% (active).
The figure for `CC(C)CNS(=O)(=O)c1ccc(OCC(=O)Nc2ccc3c(c2)OCO3)c(Cl)c1` is -2.64%; for `CN(C(=O)c1cccc(NC(=O)Cc2ccc(NC(=O)C3CCN(C(=O)C4CCCCC4)CC3)cc2)c1)C1CCC1` it is 0.86%.
In the case of `Cc1ccc(CN2CCN(Cc3ccccc3-c3ccco3)CC2CCO)o1` (stereo not drawn), the inhibition is -0.29%.
The result for `C=CCc1cc(C)ccc1OCCCn1ccnc1` reads 0.39%.
The figure for `Cc1ccccc1C(=O)N1CCC(C(=O)Nc2ccc(S(=O)(=O)N(C)C(C)C)cc2)CC1` is 14.6% (active).
The figure for `Cc1ccc(C(NC(=O)C2CCN(CCOc3ccc(Cl)cc3Cl)CC2)c2ccccn2)cc1` (stereo not drawn) is 9.27% (active).
For the compound `COC(=O)C1=C(N)Oc2c(oc(CO)cc2=O)C1c1c(F)cccc1Cl` (stereo not drawn), the inhibition was 1.15%.
The result for `Fc1ccc(-c2ccc(CNCc3ccccn3)o2)cc1Cl` reads -2.17%; that for `CCOC(=O)N1CCN(C(=O)C2CCN(c3ncnc4c3sc3cccc(F)c34)CC2)CC1`, 18.2% (active); that for `O=C(NC(c1ccc(-c2ccccc2)cc1)c1cnccn1)C1CCN(CCOc2ccc(Cl)cc2Cl)CC1` (stereo not drawn), -3.71%.
The result for `C=CCn1c(SCC(=O)CC(=O)OCC)nc2cc(C(=O)N3CCC(C(N)=O)CC3)ccc2c1=O` reads -1.96%; that for `CCn1c(SCC(=O)Nc2ccc(OC)c(OC)c2)nnc1-c1c[nH]c2ccccc12`, 3.38%.
The figure for `CCN1CCN(c2cc3nc(C)n(Cc4ccccc4)c(=O)c3cc2NC(=O)c2ccccc2F)CC1` is -0.45%; for `CC(C)Nc1ncnc2c1ncn2[C@H]1CN(Cc2ccncc2)C[C@@H](CO)O1` it is 3.54%; for `CCOC(=O)CN1CCC(c2ccccc2)CC1` it is 1.17%.
In the case of `C=CCN(C(=O)Cn1ncc2c1-c1cc(C)ccc1OC2)c1ccccc1`, the inhibition was 2.13%.
The result for `COc1cc2c(cc1O)C(SC)=NC(C)(C)C2` reads 2.88%; that for `CCc1ccc(CN(C)C(C)C(=O)Nc2ccc(S(=O)(=O)N3CCCC3)cc2)cc1` (stereo not drawn), 12.4% (active); that for `COc1ccc(OCCn2ccnc2C)cc1`, 1.4%.
The result for `COc1cccc(N2C(=O)C3CCCN3C2c2ccc(F)cc2)c1` (stereo not drawn) reads 1.17%; that for `CCc1ccc(C(=O)NNC(=O)C2CCN(c3ncnc4sc(C)c(C)c34)CC2)cc1`, -0.76%; that for `CC(C)Cn1c(N2CCN(C(=O)/C=C/c3ccccc3)CC2)nc2ccccc21`, 0.97%.
The result for `CCCC(=O)C1=C(N(C)c2ccccc2)CC(C)(C)C(C(=O)OC)C1=O` (stereo not drawn) reads 0.08%.
With `O=C(c1ccc(NS(=O)(=O)c2ccc3[nH]c(=O)[nH]c3c2)cc1)N1CCCCC1`, the inhibition is 2.64%.
The figure for `Cc1cccc(OCc2nnc(SCc3nc4cc(C(F)(F)F)ccc4c(=O)[nH]3)o2)c1` is 4.23%; for `COc1ccc(NC(=O)C(C)N2c3cccc4cccc(c34)S2(=O)=O)c(OC)c1` (stereo not drawn) it is 0.54%; for `CCOC(=O)C1=C(COC(=O)[C@H](C)NS(=O)(=O)c2ccccc2F)NC(=O)NC1C` (stereo partly drawn) it is 2.47%.
Take `Cc1cc(NC(=O)CSCC(=O)NC(C)c2ccccc2)no1` (stereo not drawn): the inhibition was 9.74% (active).
The result for `CC(=O)c1cccc(NC(=O)C2CCN(C(=O)c3ccccc3Cl)CC2)c1` reads -0.65%.
With `C#CCOCCOCCOCCNc1nc(N2CCN(C(=O)[C@H](CCCCN)n3cc([C@@H](N)C(C)CC)nn3)CC2)nc(N2CCN(C(=O)[C@H](Cc3ccc(O)cc3)n3cc([C@@H](N)C(C)CC)nn3)CC2)n1` (stereo partly drawn), the inhibition was 5.61%.
The figure for `CCc1ccc(CNC(=O)C2CCN(c3nnc(C)c4c(C)n(-c5ccc(C)cc5)nc34)CC2)cc1` is -2.17%.
On to `Cc1noc(C)c1-c1nc(CSc2ccc(Cl)cc2)no1`, for which the inhibition was -1.19%.
The figure for `Oc1cccc2cc(-c3ccncc3)cnc12` is 13.3% (active).

For orientation: inhibition means the drop in the measured response relative to a control, in per cent.
